# Compound activity (PubChem BioAssay)
# In the library only some 5.9% were active in any assay of this set; here they are far more common.
# RORg inh: qHTS for inhibitors of ROR gamma transcriptional activity. Nuclear receptor ROR-gamma (Mus musculus), P51450. Drosophila S2 Gal4-RORgamma UAS-luciferase reporter, 20 h. Potency, µM (top dose mostly 53.6 µM), for the others: at the top dose activity change, negative = inhibition, usual class: inhibitors. actives 5.4% (n = 310,000). AID 2551, 2010; note: % is set by controls: 0 for no effect and ±100 for the full control effect; nearly all actives have a fitted effect of over 60% in size
# Target sequence (P51450 whole entry, looked up, the tested form may be a part): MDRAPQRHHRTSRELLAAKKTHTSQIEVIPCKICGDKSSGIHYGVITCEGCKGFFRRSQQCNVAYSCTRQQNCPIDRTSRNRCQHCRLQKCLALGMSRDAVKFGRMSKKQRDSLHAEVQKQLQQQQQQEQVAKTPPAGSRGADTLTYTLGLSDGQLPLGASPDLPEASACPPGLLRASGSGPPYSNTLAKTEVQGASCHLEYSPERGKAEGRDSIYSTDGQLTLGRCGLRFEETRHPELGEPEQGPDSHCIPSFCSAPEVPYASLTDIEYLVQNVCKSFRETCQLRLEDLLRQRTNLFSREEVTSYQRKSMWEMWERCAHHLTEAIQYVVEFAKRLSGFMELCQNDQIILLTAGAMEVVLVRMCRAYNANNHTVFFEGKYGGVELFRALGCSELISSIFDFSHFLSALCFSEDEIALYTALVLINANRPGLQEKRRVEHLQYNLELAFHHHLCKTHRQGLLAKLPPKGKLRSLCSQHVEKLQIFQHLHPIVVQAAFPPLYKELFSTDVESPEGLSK
#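 Drosophila Schneider cells stably carrying a metallothionein-driven Gal4 DBD–ROR gamma fusion and a UAS-Photinus luciferase reporter were exposed to compound for 1 hr, then induced with copper sulfate (700 uM final) for 20 hr at ambient temperature before luminescence reading.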
# GLP1R cytotox: qHTS of GLP-1 Receptor Inverse Agonists: Cytotox Screen; actives 0.13% (n = 410,000); AID 624418, 2012; HEK293 cAMP-luciferase reporter cells, luminescence, 24 h; Potency, µM (doses to about 38.3 µM), without a hit: at the top dose activity change, negative = inhibition, actives largely listed as inhibitors;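 note: loss of luciferase light is scored as toxicity; % is set by controls: 0 for no effect and ±100 for the full control effect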
#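 Cells in DMEM/10% Nu serum/1% pen-strep, 1536-well format. Pre-incubated 12 h, dosed with 23 nL compound, incubated a further 24 h. Luciferase detection, 12 min at room temp, luminescence.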
# VP16 counter: VP16 counterscreen qHTS for inhibitors of ROR gamma transcriptional activity. Drosophila S2 Gal4-VP16 UAS-luciferase, luminescence, 20 h. Potency, µM (series often up to 53.6 µM), for inactives: at the top dose activity, negative = inhibition, usual class: inhibitors. actives 3.5% (n = 310,000). AID 2546, 2010;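 note: Gal4-VP16 expression switched on by copper sulfate through the metallothionein promoter; % is set by controls: 0 for no effect and ±100 for the full control effect; nearly all actives have a fitted effect of over 50% in size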
# GLP1R ag: qHTS of GLP-1 Receptor Agonists; Glucagon-like peptide 1 receptor (Homo sapiens), P43220; HEK293 GLP-1R CRE-luciferase, luminescence, 4-6 h; cells express a hypersensitive GLP-1R form; Potency, µM (doses to about 45.6 µM), without a hit: top-dose activation, most hits filed as activators; actives 0.007% (n = 380,000); AID 624172, 2012; note: % of control where 0% means no effect
# GLP-1R inv ag: qHTS of GLP-1 Receptor Inverse Agonists (Inhibition Mode) | actives 1.6% (n = 410,000) | Potency, µM (top dose mostly 38.3 µM), for inactives: top-dose activity change, negative = inhibition, hits mostly inhibitors | Glucagon-like peptide 1 receptor (Homo sapiens), P43220 | HEK293 GLP-1R CRE-luciferase, luminescence, 24 h; GLP-1R form is constitutively active; note: % is set by controls: 0 for no effect and ±100 for the full control effect; nearly all actives have a fitted effect of over 55% in size
#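 HEK293 cells stably co-expressing constitutively active GLP-1R and a cAMP-responsive luciferase reporter were seeded in DMEM with 10% Nu serum, given compounds after 12 h, and incubated 24 h at 37 deg C. Luminescence was then read.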
# An asterisk follows results filed as active; ? = inconclusive; . = not tested or not shown; ! = not active in a repeat; [ ] = dose if it differs, or a comment. Calls come from the whole dose curve; as a rule, active = well fitted curve in the direction sought with a large enough effect; inconclusive = small, poorly fitted or top-dose-only effect, or another doubt; inactive = no such curve, though single readings can be large; an effect the other way counts as inactive or inconclusive. Potency is the fitted concentration of half-maximal effect.
SMILES,RORg inh,GLP1R cytotox,VP16 counter,GLP1R ag,GLP-1R inv ag
Cc1ccc2c(Cl)cc(Cl)c(OCC(=O)N(C(C)C)C(C)C)c2n1,6.3µM*,29%,1%,6%,?
COc1cc(OC)cc(C(=O)NC(=S)N2C[C@H]3C[C@H](C2)c2cccc(=O)n2C3)c1,11µM*,-17%,-7%,0%,-13%
CCCCn1c(=O)c(C(=O)Nc2ccccc2N)c(O)c2ccccc21,5.6µM*,8%,7.1µM*,-3%,4%
C[C@]12CC(=CO)C(=O)C[C@@H]1CC[C@@H]1[C@@H]2CC[C@@]2(C)[C@H]1CC[C@]2(C)O,?,.,10µM*,.,.
CCOC(=O)c1sc(NC(=O)Nc2cccc(Cl)c2)cc1C,-91%,?,?,-13%,3.5µM*
Cc1cccc(NC(=O)c2nc[nH]c2C(=O)N[C@H](C)c2ccccc2)c1,.,-8%,.,-1%,?
CN(C)c1ccc(CN2CCc3nc(N4CCN(c5ccccn5)CC4)ncc3C2)cc1,.,1%,.,.,?
O=C1NC(=S)NC(=O)C1=Cc1ccc(Br)s1,20µM*,-29%,6.3µM*,-1%,-25%
CN(C)C1(c2nnnn2CCOC(=O)Nc2ccc(Cl)cc2)CCCCC1,19%,-17%,16%,2%,7.1µM*
C[C@]12CC[C@H]3[C@@H](CC[C@]4(O)C[C@@H](O)CC[C@]34C=O)[C@@]1(O)CC[C@@H]2C1=CC(=O)OC1,.,?,.,-10%,1µM*
COc1ccc(C(=O)c2coc3c2C(=O)C(=O)c2ccccc2-3)cc1,11µM*,?,?,11%,-6%
O=C(c1ccc(Cl)cc1)C1CCCN(Cc2ccc3ncccc3c2)C1 (stereo unspecified),?,3%,7.1µM*,8%,?
CCc1ccc(/C=C2\SC(=S)N(CCCC(=O)N(CCO)c3ccccc3)C2=O)cc1,.,?,.,-5%,10µM*
O=c1[nH]sc2cc(F)ccc12,2.2µM*,?,2.8µM*,0%,?
CC(=O)OCC12CC(OC(=O)CC(C)C)C(C)=CC1OC1C(O)C(OC(C)=O)C2(C)C12CO2 (stereo unspecified),.,-52%,.,-7%,-70%
CC(C)COP(=O)(c1ccc(N(C)C)cc1)C(Nc1ccccc1)c1ccccc1 (stereo unspecified),80%,-20%,?,-2%,?
CC(C)C[C@H](NC(=O)c1[nH]cnc1C(=O)Nc1ccccc1)C(=O)OC(C)(C)C,5µM*,?,8.9µM*,-6%,?
C#CCN1C(C)=C(C(=O)CCO)[C@@H](c2cccc(-n3oo3)c2)C(C(=O)OC)=C1C,26%,.,-8%,.,.
CSCC[C@H](NC(=O)[C@H](CC(C)C)NC(=O)[C@@H](Cc1cnc[nH]1)NC(=O)[C@H](Cc1ccccc1)NC(=O)[C@@H](Cc1ccccc1)NC(=O)[C@@H](N)Cc1ccc(O)cc1)C(N)=O,1%,.,-12%,.,.
Oc1cccc[c]1[Hg][Cl],1.6µM*,.,3.5µM*,-14%,.
CCN(CC)C(=O)c1ccc(NC(=O)c2cc(S(=O)(=O)N3CCCCCC3)ccc2OC)cc1,.,2%,.,15%,?
Cc1c2ccncc2c(C)c2c1[nH]c1ccccc12,10µM*,-4%,5.6µM*,0%,-8%
CC(C)c1ccc(NC(=O)Cn2c(=O)oc3cc(S(=O)(=O)N4CCCC4)ccc32)cc1,.,?,.,0%,?
CSc1nnc([C@@H](N)Cc2ccccc2)o1,-2%,?,0%,22%,0%
Cc1ccc2c(c1)Cc1c(C(=O)NN3CCCCC3)nn(-c3ccc(Cl)cc3Cl)c1-2,?,.,-5%,.,.
SMILES,RORg inh,GLP1R cytotox,VP16 counter,GLP1R ag,GLP-1R inv ag
COc1ccc2[nH]cc(C(=O)CN(C)C)c2c1,.,2%,.,4%,-3%
Cc1ccc(O)cc1 (tested in a mixture with another compound),.,.,.,-2%,.
S=C1CN=C(c2ccccc2Cl)c2cc(Cl)ccc2N1,7.9µM*,?,7.1µM*,-1%,-18%
Fc1ccc(C(OCCN2CCCC2)c2ccc(Br)cc2)cc1 (stereo unspecified),-43%,?,-27%,3%,5.6µM*
O=C(N/N=C/c1c(O)n(CCc2ccccc2)c(=O)[nH]c1=O)c1ccccc1,14µM*,11%,-9%,0%,5%
NC(=NCCCCCCN=C(N)/N=C(\N)Nc1ccc(Cl)cc1)/N=C(\N)Nc1ccc(Cl)cc1,?,?,16µM*!,-1%,?
COc1ccc(C(=O)c2c(C)n(CCN3CCOCC3)c3ccccc23)cc1,27%,.,-7%,8%,.
CC[C@@]1(O)C(=O)OCc2c1cc1n(c2=O)-c2cc3ccccc3nc2C1,0.13µM*,.,?,.,.
O=c1[nH]c(=S)[nH]c(O)c1N=Nc1ccc(-c2ccccc2)cc1[N+](=O)[O-],?,.,18µM*,.,.
O=c1c2ccc(Cl)cc2[nH]c(=S)n1-c1cccnc1,14µM*,?,?,-2%,-2%[7.66 µM]
COc1ccccc1CN1CCN(C(=O)COc2ccc3ccccc3c2)CC1,7%,2%,-6%,-4%,10µM*
O=C1NC(=O)N(Cc2ccc(F)cc2)C(=O)/C1=C\C=C\c1ccco1,?,?,?,7%,?
Cc1ccc(OP(=O)(NCc2ccccc2)Oc2ccc(C)cc2)cc1,48%,-2%,-2%,7%,7.1µM*
Oc1cccc(Cl)c1,-2%,.,8%,.,.
CNCC(N)C(=O)O (stereo unspecified),-3%,.,-4%,.,.
CC(N)C(=O)c1ccccc1 (stereo unspecified),.,.,.,11%[110 µM],.
CC(C)c1ccc(-n2c(O)c(/C=N/NC(=O)c3ccccc3O)c(=O)[nH]c2=S)cc1,0.32µM*,3%,4.5µM*,0%,8%
COC(=O)[C@@H]1[C@@H](C(=O)OC)C2(c3ccccc3-c3ccccc32)N(c2ccc(Cl)cc2)N1C#N,?,-11%,4.5µM*,-16%,4µM*
CCC(C)C(=O)OC1C(O)C2C(CN3CC(C)CCC3[C@]2(C)O)C2C[C@]34O[C@@]5(O)C(OC(=O)C(C)(O)CC)CCC3(C)C5C(OC(C)=O)C(OC(C)=O)C4[C@@]21O (stereo partly specified),6%,.,3%,.,.
